Data published in PubChem BioAssay (EPA / NIEHS).
Where a structure was tested more than once in an assay, its records may differ in their call. The source made the active and inactive calls. The calls were made as follows: active = hit-call score of the fitted dose curve at least 0.9, where 1 is the maximum; inactive = score below 0.9.

experiment: CCTE_Shafer_MEA_dev_per_network_spike_spike_number_mean: CCTE's Neural Network Formation Assay for Mean Number of Spikes in a Network Spike, Shafer Lab (AID 2284053)
Procedure: CCTE_Shafer_MEA_dev assay is conducted using Axion Biosystems 48 well microelectrode array (MEA) plates and Maestro recording system. Each well of the MEA plate contains a grid of 16 microelectrodes embedded in the culture surface. Electrically active cells, such as neurons, can be cultured over the electrodes, and electrical activity in these cells can be recorded extracellularly. The spontaneous firing of neurons is captured from each electrode on a microsecond timescale providing both temporally and spatially precise data. […] The CCTE_Shafer_MEA_dev assay uses primary cultures of rat cortical neurons. Recordings are made on days post-plating 5, 7, 9 and 12. As these cultures mature over time, neural networks develop functional activity and form cohesive networks in which electrical activity can be highly coordinated. CCTE_Shafer_MEA_dev_per_network_spike_spike_number_mean is 1 of 19 assay components of the CCTE_Shafer_MEA_dev assay. It measures the average number of spikes (action potential firings) in a network spike (temporally-clustered group of spikes across multiple electrodes) as the number of spikes that occur within a 0.05 s time window at the peak of a network spike divided by the total number of network spikes during a recording in a microelectrode array (MEA) using Axion Biosystems Maestro 768 channel amplifier with the AxIS adaptive spike detector. To collapse across multiple recordings made on days post-plating 5, 7, 9 and 12, the trapezoidal area-under-the-curve of the component is calculated.Data from the assay component CCTE_Shafer_MEA_dev_per_network_spike_spike_number_mean was analyzed into 1 assay endpoint. This assay endpoint, CCTE_Shafer_MEA_dev_per_network_spike_spike_number_mean, was analyzed in the negative analysis fitting direction relative to DMSO as the negative control and baseline of activity. Using a type of functional reporter, gain or loss-of-signal activity can be used to understand electrical activity.
On the day prior to culture, each well was coated thoroughly with 150 uL of 0.05% polyethyleneimine (PEI, Sigma Cat P3143) in 50 mM HEPES (Sigma Cat H7523) at a pH of 8. The plate was incubated at 37C for one hour. PEI was rinsed out with 500 uL of sterile water three times. Plates were stored at 4C until the day of culture. This culture was plated at a seeding density of 1.5 x 10^5 cells/well on a 48-well MEA plate, prepared as described above. Cells were administered via a 25 uL media/laminin ([…]; Sigma Cat L2020-1MG) drop directly onto the microelectrode array, as adding the cells with the laminin results in better attachment than pre-coating with laminin. After 2 hours, an additional 475 uL of cortical media was added and the cells returned to the incubator. Exposure starts at day 0 of plating and is continued over twelve days of network development until the experiment is terminated. Cells are fed with fresh medium on DIV 5 and 9, following the recordings on those days. The entire volume of media in the well is exchanged and any vehicle or compound treatment is renewed. Complete details are found in OP-NHEERL/ISTD/SBB/TJS/2015-03-r0 (available on request, email shafer.tim@epa.gov). Measurement of the electrical activity is non-invasive, and recordings can be made from the same plate over multiple different days of the culture. In cortical neurons, this allows for the measurement of extracellular action potentials over the period during which networks form in the MEA plate.

SMILES	outcome	AC50
O=C(C=C(O)C(F)(F)F)C(F)(F)F	inactive	
O=P(O)(O)CCC(F)(F)C(F)(F)C(F)(F)C(F)(F)C(F)(F)C(F)(F)F	inactive	
O=C(OC(=O)C(F)(F)C(F)(F)F)C(F)(F)C(F)(F)F	inactive	
C=CC(F)(F)C(F)(F)C(F)(F)C(F)(F)F	inactive	
CC(=O)Nc1ccc(O)cc1	inactive	
O=C(CCCN1CCC(O)(c2ccc(Cl)cc2)CC1)c1ccc(F)cc1		753 nM (active)
OCC(F)(F)C(F)(F)C(F)(F)C(F)(F)C(F)(F)C(F)(F)C(F)(F)C(F)(F)C(F)(F)C(F)(F)C(F)(F)F	inactive	6630 nM (active)
FC(F)=C(F)C(F)(F)C(F)(F)C(F)(F)C(F)F	inactive	
O=C(O)CCC(F)(F)C(F)(F)C(F)(F)C(F)(F)C(F)(F)F	inactive	
O=C(CC(=O)C(F)(F)C(F)(F)C(F)(F)F)c1cccs1		3720 nM (active)
O=P(O)(O)CCC(F)(F)C(F)(F)C(F)(F)C(F)(F)C(F)(F)C(F)(F)C(F)(F)C(F)(F)F		4230 nM (active)
O=C1NS(=O)(=O)c2ccccc21	inactive	
COC(=O)C(F)(F)C(F)(F)C(F)(F)C(F)(F)C(F)(F)F	inactive	
O=CC(F)(F)C(F)(F)C(F)(F)F	inactive	
O=C(O)C(F)(F)OC(F)(F)C(F)(F)OC(F)(F)C(F)(F)OC(F)(F)C(F)(F)C(F)(F)C(F)(F)F	inactive	
CC(C)c1c(C(=O)Nc2ccccc2)c(-c2ccccc2)c(-c2ccc(F)cc2)n1CC[C@@H](O)C[C@@H](O)CC(=O)O		8.16 nM (active)
O=C(F)C(F)(F)C(F)(F)C(F)(F)C(F)F	inactive	
FCOC(C(F)(F)F)C(F)(F)F	inactive	
O=C(F)C(F)(F)C(F)(F)C(F)(F)C(=O)F	inactive	
Nc1ccn([C@@H]2O[C@H](CO)[C@@H](O)C2O)c(=O)n1 (some centres not stated)		205 nM (active)
CN(C)CCOC(c1ccccc1)c1ccccc1	inactive	
O=CC(F)(F)C(F)(F)C(F)(F)C(F)F	inactive	
COC(=O)C(F)(F)C(F)(F)C(F)(F)F	inactive	
CN(CCO)S(=O)(=O)C(F)(F)C(F)(F)C(F)(F)C(F)(F)C(F)(F)C(F)(F)C(F)(F)C(F)(F)F	inactive	
NC(C(F)(F)F)C(F)(F)F	inactive	
CN(Cc1cnc2nc(N)nc(N)c2n1)c1ccc(C(=O)N[C@@H](CCC(=O)O)C(=O)O)cc1		25.8 nM (active)
